FECH inh – inhibitors of human ferrochelatase; 20,000 compounds, 3.3% hits; purified FECH, Ni-mesoporphyrin absorbance 550 nm; calls only at 10 µM (by protocol); P22830;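 active means enzyme reaction rate more than 3 SD below the solvent-only control wells on the same plate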;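 further: lower slope than DMSO wells means FECH inhibition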
Target sequence (P22830 whole entry, looked up): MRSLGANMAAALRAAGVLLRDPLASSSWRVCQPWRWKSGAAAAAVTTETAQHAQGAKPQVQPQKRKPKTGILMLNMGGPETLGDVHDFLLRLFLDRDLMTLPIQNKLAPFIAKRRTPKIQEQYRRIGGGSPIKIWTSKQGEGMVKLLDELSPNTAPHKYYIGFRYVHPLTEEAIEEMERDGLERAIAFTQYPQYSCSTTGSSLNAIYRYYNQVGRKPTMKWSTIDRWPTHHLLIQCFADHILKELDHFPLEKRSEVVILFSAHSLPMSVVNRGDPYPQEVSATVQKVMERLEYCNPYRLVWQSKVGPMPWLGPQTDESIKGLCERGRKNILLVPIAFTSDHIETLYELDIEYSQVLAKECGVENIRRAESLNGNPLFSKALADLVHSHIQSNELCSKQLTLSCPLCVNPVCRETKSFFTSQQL
Numbers without * were called inactive; i = inactive; + = active, no number. The full list was thinned out, with hits kept by preference.

SMILES	FECH inh
Cc1nc2nc(Cc3cccc(F)c3)[nH]n2c(=O)c1C	i
O=C(NCc1ccccc1F)c1cccn1-c1nnc(N2CCCCC2)s1	+
CCCNC(=O)c1[nH]cnc1C(=O)NC1CCCCNC1=O (centres undefined)	i
CCc1c(C)nc2ncnn2c1Sc1ccc(NC(=O)c2ccc(Br)cc2)cc1	+
Cc1cccc(NS(=O)(=O)c2cc(C(=O)N3CCCC3)cs2)c1	i
CC1c2cccn2CCN1C(=O)c1ccc(C#CC(C)(C)O)o1 (centres undefined)	i
CCC(=O)Nc1nc2n(n1)C(c1ccccc1Cl)C=C(c1ccc(Cl)cc1)N2 (centres undefined)	i
Cc1ccc(-n2ncc3c(-n4nc(C)cc4NC(=O)COc4ccccc4)ncnc32)c(C)c1	i
CC(=O)Nc1ccc(NC(=O)CN2C(=O)CN(C)C(=O)c3ccccc32)cc1	i
COc1cccc(Nc2nc(NCc3ccc(C)cc3)nc3c2cnn3-c2ccccc2)c1	i
NC1(C(=O)O)CCN(Cc2ccc(OCC(=O)N3CCCCC3)cc2)C1 (centres undefined)	i
CC(C)c1ccc2c(c1)-c1ccccc1S(=O)(=O)N2CC(=O)NCCSC1CCCCC1	i
COc1ccnc(N2Cc3cnn(Cc4ccc(F)cc4)c3C2)n1	i
Cc1cc(N(C)C)nc(Nc2ccc(NC(=O)CC3CCCC3)cc2)n1	i
CCCC(=O)Nc1nc2n(n1)C(c1ccccc1Cl)C=C(c1ccc(Cl)cc1)N2 (centres undefined)	+
CCc1c(C)nc2ncnn2c1Sc1ccccc1NC(=O)c1cc(OC)cc(OC)c1	i
Cn1c(=O)c2c(-c3ccccc3F)c(NCc3ccccc3)oc2n(C)c1=O	i
CCc1nccc(CN2CCOc3c(O)cc(-c4cccc(Cl)c4)cc3C2)n1	i
Cc1nc2nc(C)c(NC(=O)Nc3cc(Cl)ccc3C)c(=O)n2[nH]1	i
CCCc1nc(C)cc(N2CCC(Cc3ccccc3)(C(=O)O)CC2)n1	i
CN(CCNC(=O)C1CCCN1c1nnc(N2CCCC2=O)s1)C1CCCCC1 (centres undefined)	i
Cc1ccc(N2C(=O)CCS2(=O)=O)cc1S(=O)(=O)Nc1ccccc1C(F)(F)F	i
Cc1ccc(NC(=O)CN2C(=O)CCc3cc(S(=O)(=O)N4CCCC4)ccc32)nc1	i
O=C(Cn1nc(N2CCN(c3ccc(F)cc3)CC2)ccc1=O)NCc1ccccc1F	i
CC(C)(O)C#Cc1cccc(-c2n[nH]c(Cc3ccccc3)n2)c1	i
SMILES	FECH inh
O=C(O)C1(CCc2ccccc2)CCCN(c2nccc3occc23)C1 (centres undefined)	i
COc1cc2[nH]c3c(=O)n(CC(=O)NCCc4ccc(S(N)(=O)=O)cc4)cnc3c2cc1OC	i
Cc1ccccc1S(=O)(=O)NCc1nc2cccnc2n1CC(C)C	i
Cc1ccc(-c2nc3cccnc3n2CCNS(=O)(=O)c2cccc(Cl)c2)cc1	+
COc1ccc(C2C=C(c3ccccc3)Nc3nc(NC(=O)c4ccc(Cl)cc4)nn32)cc1 (centres undefined)	i
CCSc1nc(CC(=O)NCc2n[nH]c3c2CCCCC3)cs1	i
COc1ccc(C)cc1NS(=O)(=O)c1cc(N2C(=O)CCS2(=O)=O)ccc1OC	i
Cc1cccc(C(C(=O)NCc2nnc3n2CCC3)N(C)C)c1 (centres undefined)	i
CCCc1c(C)nc2ncnn2c1Sc1ccc(NC(=O)c2cc(OC)cc(OC)c2)cc1	+
Cc1oc(-c2ccc3ccccc3c2)nc1Cn1cccn1	i
COc1ccc(Nc2c(-c3ccc4c(c3)CCCC4)c(=O)c2=O)cc1OC	i
Cc1cccc(OCC(=O)Nc2cc(C)nn2-c2ncnc3c2cnn3-c2cccc(C)c2C)c1	i
CC(C)c1nc(CCOc2ccccc2)n(-c2ccccn2)n1	i
O=C(CN1CCN(Cc2ccc(F)cc2Cl)S1(=O)=O)Nc1ccccc1Cl	i
COc1ccccc1CNC(=O)CN(C)Cc1ncc(C)[nH]1	i
Cc1cnccc1NCCNC(=O)c1cc(C)c(C)n(C)c1=O	i
CCOC(=O)Cc1ccc(NC(=O)Nc2ccc(Sc3cc(CC)nc4nc(C)nn34)cc2)cc1	+
Nc1ccc(S(=O)(=O)N2CCN(c3ccc(F)cc3)CC2)cc1S(N)(=O)=O	+
CC(=O)N1CCc2c(sc(NC(=O)c3ccc(N(C)C)cc3)c2-c2nc3ccccc3s2)C1	i
Cc1ncc(C)c(N2CCC(c3[nH]ncc3Cc3ccccc3)CC2)n1	i
CC(NC(=O)CCN1CCCCCC1=O)c1ccc(O)c(F)c1 (centres undefined)	i
Cc1cccc(NCc2nc3nc(C)c(Cc4ccc(Cl)cc4)c(=O)n3[nH]2)c1C	+
COCCNC(=O)CN1c2ccc(Br)cc2-c2ccccc2S1(=O)=O	+
Cc1cccc(NC(=O)Nc2c(C)nc3nc[nH]n3c2=O)c1	i
Cc1ccc(Nc2nc(NCc3ccc(F)cc3)nc3c2cnn3-c2ccccc2)cc1	i
SMILES	FECH inh
Cc1ccc(NCc2nc3nc(C(C)C)cc(=O)n3[nH]2)cc1Cl	+
COCC(C)NC(=O)CN1c2ccc(F)cc2-c2ccccc2S1(=O)=O (centres undefined)	i
CCc1nc(OCC(=O)N2CCOCC2)c2c(-c3ccc(F)cc3)noc2n1	i
CSc1cccc(NC(=O)C2CCN(c3ncnc4c3nc3n4CCCCC3)CC2)c1	i
CC(C)NC(=O)c1nc[nH]c1C(=O)NC1CCCc2ccccc21 (centres undefined)	i
CCC(=O)Nc1cccc(C(=O)NCc2nc(Cc3cccs3)no2)c1	i
Cc1cccc(C)c1NCc1nc2nc3c(c(=O)n2[nH]1)CCC3	+
Cc1nc2ncnn2c(Sc2ccccc2NC(=O)c2ccc(Br)cc2)c1C	i
CCOc1cccc(CN2CCC(Cc3nnc(SC)n3C)CC2)c1O	i
COc1cc2c(cc1OC)CN(S(=O)(=O)c1cc(N3C(=O)CCS3(=O)=O)ccc1C)CC2	i
CCc1c(C)nc2ncnn2c1Sc1ccc(NC(=O)NCc2ccccc2)cc1	+
COc1ccc(F)c(-c2ccc(CNC3CC3)cc2)c1	i
CCCCC1C(=O)N(C)CCN1C(=O)Nc1nnc(C(C)(C)C)s1 (centres undefined)	i
CCOc1ccc(-c2nc(SCC(=O)Nc3ccc4c(c3)OCO4)n3[nH]c(=O)cc3n2)cc1	i
CN(Cc1ccc(C(=O)Nc2ccc3c(c2)ncn3C)cc1)Cc1cnccn1	i
NC(=O)c1cccc(CC2CCN(C(=O)c3[nH]ncc3Cl)C2)c1 (centres undefined)	i
CCc1cccc(NC(=O)CCC(=O)NCc2ncc[nH]2)c1	i
Cc1ccc(N2CC(NC(=O)Cc3ccc(F)cc3)CC2=O)cc1 (centres undefined)	i
OCCN1CCN(c2nc(Nc3ccc(Cl)cc3)c3cnn(-c4ccccc4)c3n2)CC1	+
Cc1cccc(N(CC(=O)NCCN2CCNC2=O)S(C)(=O)=O)c1	+
Cc1ccc(N2C(=O)CCS2(=O)=O)cc1S(=O)(=O)N1CCC(C(N)=O)CC1	i
COc1ccc(Cn2c(CNS(=O)(=O)c3ccc(CC(C)C)cc3)nc3cccnc32)cc1	i
CSc1cccc(NC(=O)CN2CCN(Cc3ccccc3C)S2(=O)=O)c1	+
CCN1C(SCC(=O)Nc2cccc(C)c2C)=NS(=O)(=O)c2ccccc21	+
Cc1ccc(C2=CC(c3ccccc3Cl)n3nc(NC(=O)c4cccc(C)c4)nc3N2)cc1 (centres undefined)	i
CCc1c(C)nc2ncnn2c1Sc1ccc(NC(=O)Nc2ccc(C)c(F)c2)cc1	+
CCN(CC)C(=O)N(CC1=CCCN(C)C1)C[C@@H]1CCC(=O)N1	i

Source: PubChem BioAssay (Corson Lab, School of Medicine, Indiana University)
